Reference: PubChem BioAssay (NCI)
Compounds without any hit were thinned out: in the full panel of roughly 79,000, 15% have a hit. No stated cut-off is given here; in the data, active means growth inhibition above about 70%; inactive means the rest.

Legend:
[1] = NCI Yeast Anticancer Drug Screen. Data for the rad50 strain (AID 155);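 further: 0% = growth of vehicle-only cultures of the same strain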; conditions: S. cerevisiae rad50 strain growth inhibition, hits give high values; at 50.0 µM unless noted
Outline: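 Inhibition values express reduced yeast growth in compound-treated cultures relative to vehicle-treated controls.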

[2] = NCI Yeast Anticancer Drug Screen. Data for the mec2-1 strain (AID 157); conditions: S. cerevisiae mec2-1 strain, hits give high values; at 50.0 µM unless noted
Outline: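 Growth inhibition is read against vehicle-treated controls after compound exposure of the mec2-1 yeast strain, which is defective in DNA damage repair or cell cycle control.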

[3] = NCI Yeast Anticancer Drug Screen. Data for the sgs1 mgt1 strain (AID 161);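 further: 0% = growth of cultures given vehicle only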; conditions: S. cerevisiae sgs1 mgt1 strain, hits give high values; at 50.0 µM unless noted
Outline: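 Growth of a repair-deficient yeast mutant was monitored after compound treatment and expressed as inhibition relative to vehicle-treated cultures.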

[4] = NCI Yeast Anticancer Drug Screen. Data for the cln2 rad14 strain (AID 165);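 further: 0% = growth equal to vehicle treated cultures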; conditions: S. cerevisiae cln2 rad14 strain, hits give high values; at 50.0 µM unless noted
Outline: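 Growth inhibition, relative to vehicle-treated controls, is the read-out. The test organism is a yeast strain with defined genetic alterations, cln2 rad14.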

[5] = NCI Yeast Anticancer Drug Screen. Data for the bub3 strain (AID 167); conditions: S. cerevisiae bub3 mutant strain, hits give high values; at 50.0 µM unless noted
Outline: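 Steps: expose the mutant yeast strain to compound; grow alongside vehicle-treated cultures; measure growth; express inhibition against the vehicle cultures.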

[6] = NCI Yeast Anticancer Drug Screen. Data for the mlh1 rad18 strain (AID 175); conditions: S. cerevisiae mlh1 rad18 strain growth inhibition, hits give high values; at 50.0 µM unless noted
Outline: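 Cells of a genetically altered yeast strain, deficient in DNA damage repair, were treated with compound. Their growth was then compared with that of vehicle-treated cultures to give inhibition.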

Measured: growth inhibition

CC1(C)CC[C@]2(C(=O)O)CC[C@]3(C)C(=CC[C@@H]4[C@@]5(C)CC[C@H](O)C(C)(C)[C@@H]5CC[C@]43C)[C@@H]2C1
inactive: [1] -3.7% | [2] 4.4% | [3] -7.5% | [4] 13.2% | [5] 0.1% | [6] -3.9%

COc1ccc(/C=C/c2ccc(OC)cc2)cc1
inactive: [1] 13.3% | [2] -8.1% | [3] 0.6% | [4] -13.4% | [5] 8.7% | [6] 5.8%

Clc1cccc(NC2=NCCN=C(Nc3cccc(Cl)c3Cl)SS2)c1Cl
inactive: [1] 8.6% | [2] -17.5% | [3] -0.75% | [4] 5.85% | [5] 3.75% | [6] 6.55%

COc1cccc(N)c1N
inactive: [1] 21.4% | [2] -15.2% | [3] -3.6% | [4] 4.6% | [5] -16.9% | [6] -9.2%

CC(C)N(Cc1ccccc1)S(=O)(=O)c1n[nH]c(C(C)(C)C)n1
inactive: [1] 3.2% | [2] -27.1% | [3] -3.65% | [4] -5.8% | [5] -6.75% | [6] -0.75%

C=C(C)C(=NC(C)(C)C)Nc1ccc(C(=O)OCC)cc1
inactive: [1] -8.3% | [2] -5.6% | [3] -11.8% | [4] -21.2% | [5] -24.1% | [6] -45.6%

CCC(C)C/C(C)=N/Nc1ccc([N+](=O)[O-])cc1[N+](=O)[O-] (stereo not given)
inactive: [1] -0.4% | [2] 7.85% | [3] 0.65% | [4] -16.4% | [5] 12.7% | [6] -6.25%

CC(O)CCC(=O)c1nc2ccccc2s1 (stereo not given)
inactive: [1] -14.4% | [2] 19.2% | [3] 5.95% | [4] -6.3% | [5] 4.95% | [6] 3.5%

COC(=O)c1ccc(Oc2nc3ccc(C(F)(F)F)cc3nc2-c2ccccc2)cc1
inactive: [1] -11.9% | [2] -31.9% | [3] 14.3% | [4] -34.1% | [5] -23.8% | [6] -19.1%

CN1N=C(c2ccncc2)OC1c1cccc(C(F)(F)F)c1 (stereo not given)
inactive: [1] -63.6% | [2] -65.9% | [3] -32.8% | [4] -3.6% | [5] 0.75% | [6] -21.3%

COc1cc(O)c2c(=O)cc(-c3ccc(O)cc3O)oc2c1CC=C(C)C
inactive: [1] 43.5% | [2] 0.4% | [3] -0.25% | [4] 17.7% | [5] -2.8% | [6] -20.5%

COc1ccc2c(c1)c(COC(C)=O)c(C)c[n+]2[O-]
inactive: [1] 25.1% | [2] 28.8% | [3] 42.1% | [4] 16.6% | [5] 22.1% | [6] 52.9%

COCCN(CCOC)C(=O)Nc1ccc(Cl)cc1
inactive: [1] 4.6% | [2] 5.5% | [3] 10.4% | [4] 4.5% | [5] 0.8% | [6] 9.75%

Cc1ccc(S(=O)(=O)N2CCC(CCl)N(S(=O)(=O)c3ccc(C)cc3)CC2CCl)cc1 (stereo not given)
inactive: [1] 18.1% | [2] 3.6% | [3] 0.95% | [4] -9.05% | [5] 3.45% | [6] 7.8%

O=NNc1ccc(S(=O)(=O)c2ccc3ccccc3c2)cn1
inactive: [1] 31.7% | [2] 12.8% | [3] -24.9% | [4] -8.95% | [5] -25.6% | [6] -88.5%

COC1CN(C(C)(C)C)C1
inactive: [1] 2.65% | [2] 6.15% | [3] -1.2% | [4] 2.65% | [5] 6.6% | [6] 0.95%

CC(=O)ONC(C(=O)C(C)(C)C)C(=O)C(C)(C)C
inactive: [1] -1.4% | [2] -4.4% | [3] -3.9% | [4] 24.7% | [5] -2.7% | [6] -4.8%

COc1cccc(C)c1C(=O)O
inactive: [1] -4.05% | [2] 1.7% | [3] 5.7% | [4] -20.1% | [5] -32% | [6] -5.4%

Oc1ccc(C(Cc2ccccc2)NCc2ccccc2)cc1 (stereo not given)
inactive: [1] -8.15% | [2] 14.6% | [3] 15.7% | [4] -12.6% | [5] 5.25% | [6] 17.9%

CCN(CC)c1ccc2cc(-c3csc(-c4ccc(N(C)C)cc4)n3)c(=O)oc2c1
inactive: [1] 26.5% | [2] 12.7% | [3] -5.25% | [4] 16.9% | [5] -13.1% | [6] -20.3%
